The record followed here is PubChem BioAssay.

Assay [1] is described as follows: antimalarial activity against Dd2 strain (AID 2302;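 active = growth inhibition above 50% at the single 2 µM test dose, taken to imply half-maximal potency below 2 µM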;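 note: 0% = DMSO untreated growth and 100% = chloroquine plus artemisinin killed control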). Conditions: P. falciparum Dd2 in RBCs, LDH growth readout, 72 h; at 2 µM; stronger effect = higher value.
Assay [2] in a line: human hepatoma cell viability loss – ATP luminescence, cytotoxicity control for P. falciparum antimalarial project, primary screen (AID 2303;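 active = inhibition above 50%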;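 note: 0% = DMSO wells and 100% = digitonin-killed cells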). Conditions: HepG2 viability, 24-48 h, at 10 µM, stronger effect = higher value.
The target of assay [3] is L-lactate dehydrogenase (Plasmodium falciparum (isolate CDC / Honduras)) (UniProt Q27743). The experiment in a line: PfLDH activity inhibition – cell lysate, 3D7 strain, counter-screen for P. falciparum growth inhibition project (AID 2304).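 Note: 0% = vehicle and 100% = reference inhibitor.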 The note with it: P. falciparum 3D7 crude extract, LDH APAD/NBT absorbance; at 2 µM; stronger effect = higher value.
Assay [4] in a line: inhibition of 3D7 malaria parasite growth – strain 3D7 (AID 2306).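 Note: 0% = DMSO wells and 100% = chloroquine plus artemisinin control wells.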 The note with it: P. falciparum 3D7 erythrocytic growth, LDH absorbance, 72 h; at 2 µM; stronger effect = higher value.
Assay [5] deals with Calcium-dependent protein kinase 1 (Plasmodium falciparum (isolate 3D7)) (UniProt P62344). Nature of the assay: PfCDPK1 kinase inhibitors, biochemical, TCAMS library (AID 1159585; cut-off not given, nearly all actives have IC50 up to about 0.98 µM;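 note: inhibitors leave more ATP so luminescence rises with inhibition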). The note with it: recombinant PfCDPK1, Kinase-Glo ATP depletion luminescence. On the technique in general: Kinase-Glo measures the ATP left after a reaction by luminescence.
Assay [6] addresses Plasmodium falciparum protein kinase 6 (PK6, PF3D7_1337100) (UniProt Q8IDW1). Nature of the assay: PfPK6 kinase inhibitors, biochemical, TCAMS library (AID 1159586). Conditions: recombinant PfPK6, Kinase-Glo ATP depletion luminescence.
The target in assay [7] is Protein kinase 7 (PK7), Plasmodium falciparum 3D7 (PF3D7_0213400) (UniProt Q7YTF7). The experiment in a line: inhibition of Plasmodium PK7 catalytic activity – biochemical, TCAMS antimalarial set, Kinase-Glo luminescence (AID 1159587). The note with it: recombinant PfPK7, Kinase-Glo ATP depletion luminescence.
Assay [8] has as its target Calcium-dependent protein kinase 4 (Plasmodium falciparum (isolate 3D7)) (UniProt Q8IBS5). Nature of the assay: PfCDPK4 kinase inhibitors, biochemical, TCAMS library (AID 1159588; cut-off not given, nearly all actives have IC50 up to about 0.91 µM). Conditions: recombinant PfCDPK4, Kinase-Glo ATP depletion luminescence.

A number with no mark means an inactive call. For some of these results: Measured potencies and affinities stand elsewhere. Activity calls are given as the source filed them. Unless noted, the rule behind the calls is not given here.

Chain of L-lactate dehydrogenase (Plasmodium falciparum (isolate CDC / Honduras)) (Q27743 whole entry, looked up): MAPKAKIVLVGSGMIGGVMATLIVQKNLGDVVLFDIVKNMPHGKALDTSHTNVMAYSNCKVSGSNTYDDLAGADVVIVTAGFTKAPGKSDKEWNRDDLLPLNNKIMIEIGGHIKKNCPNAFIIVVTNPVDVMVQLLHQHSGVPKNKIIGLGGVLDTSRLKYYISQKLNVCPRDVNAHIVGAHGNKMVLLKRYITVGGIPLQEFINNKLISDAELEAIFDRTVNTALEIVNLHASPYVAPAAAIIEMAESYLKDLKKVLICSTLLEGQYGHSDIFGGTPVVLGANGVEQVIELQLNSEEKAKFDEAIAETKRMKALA
Chain of Protein kinase 7 (PK7), Plasmodium falciparum 3D7 (PF3D7_0213400) (Q7YTF7 1-343): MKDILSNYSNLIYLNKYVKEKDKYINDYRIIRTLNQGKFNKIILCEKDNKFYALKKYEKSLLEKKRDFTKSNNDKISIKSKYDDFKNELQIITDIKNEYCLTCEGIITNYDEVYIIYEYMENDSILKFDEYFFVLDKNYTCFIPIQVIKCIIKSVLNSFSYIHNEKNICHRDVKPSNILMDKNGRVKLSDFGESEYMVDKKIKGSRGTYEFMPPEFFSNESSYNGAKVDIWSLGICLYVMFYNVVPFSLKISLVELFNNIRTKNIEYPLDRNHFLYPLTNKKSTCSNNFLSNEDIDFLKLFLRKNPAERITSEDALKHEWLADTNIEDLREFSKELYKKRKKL
Chain of Calcium-dependent protein kinase 4 (Plasmodium falciparum (isolate 3D7)) (Q8IBS5 whole entry, looked up): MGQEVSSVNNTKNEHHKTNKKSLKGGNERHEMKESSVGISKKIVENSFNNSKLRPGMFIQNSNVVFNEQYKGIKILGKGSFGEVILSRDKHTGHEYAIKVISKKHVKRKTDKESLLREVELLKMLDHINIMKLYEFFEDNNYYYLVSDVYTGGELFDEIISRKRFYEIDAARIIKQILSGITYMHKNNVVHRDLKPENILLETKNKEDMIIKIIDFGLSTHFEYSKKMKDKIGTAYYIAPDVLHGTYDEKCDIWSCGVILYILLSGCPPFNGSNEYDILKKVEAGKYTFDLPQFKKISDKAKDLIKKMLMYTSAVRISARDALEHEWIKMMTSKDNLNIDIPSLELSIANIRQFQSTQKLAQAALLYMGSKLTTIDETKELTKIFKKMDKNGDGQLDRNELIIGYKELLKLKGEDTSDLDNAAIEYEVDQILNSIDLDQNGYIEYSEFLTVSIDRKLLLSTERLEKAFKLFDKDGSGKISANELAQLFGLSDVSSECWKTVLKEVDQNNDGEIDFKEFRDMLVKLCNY
Chain of Plasmodium falciparum protein kinase 6 (PK6, PF3D7_1337100) (Q8IDW1 1-305): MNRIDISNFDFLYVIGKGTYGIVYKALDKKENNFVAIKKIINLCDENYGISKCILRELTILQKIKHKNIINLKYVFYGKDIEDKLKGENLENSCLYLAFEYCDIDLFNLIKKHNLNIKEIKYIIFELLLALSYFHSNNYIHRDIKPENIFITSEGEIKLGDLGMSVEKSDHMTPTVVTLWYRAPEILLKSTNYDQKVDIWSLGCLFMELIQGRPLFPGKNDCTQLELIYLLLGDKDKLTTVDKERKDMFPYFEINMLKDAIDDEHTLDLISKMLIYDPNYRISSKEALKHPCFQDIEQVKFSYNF
Chain of Calcium-dependent protein kinase 1 (Plasmodium falciparum (isolate 3D7)) (P62344 whole entry, looked up): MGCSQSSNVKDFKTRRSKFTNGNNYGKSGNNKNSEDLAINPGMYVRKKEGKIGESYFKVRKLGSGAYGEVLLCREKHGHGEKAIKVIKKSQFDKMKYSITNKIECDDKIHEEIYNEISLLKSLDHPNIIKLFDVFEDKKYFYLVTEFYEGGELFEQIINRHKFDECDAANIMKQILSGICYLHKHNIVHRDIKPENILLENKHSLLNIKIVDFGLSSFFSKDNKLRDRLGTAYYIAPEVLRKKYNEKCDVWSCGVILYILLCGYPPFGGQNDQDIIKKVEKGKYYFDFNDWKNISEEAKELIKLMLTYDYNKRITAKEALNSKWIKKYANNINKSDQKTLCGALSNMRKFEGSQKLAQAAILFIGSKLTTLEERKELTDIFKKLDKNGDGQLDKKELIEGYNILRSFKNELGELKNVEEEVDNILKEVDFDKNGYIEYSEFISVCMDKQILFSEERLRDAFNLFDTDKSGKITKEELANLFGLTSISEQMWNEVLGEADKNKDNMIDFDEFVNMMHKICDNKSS

By inhibition is commonly meant the drop in the measured response relative to a control, in per cent. Regarding `N#Cc1cccc(-c2cnc(N)c(-c3nc4ccc(S(N)(=O)=O)cc4[nH]3)c2)c1`, the growth inhibition in assay [1] is 99% (active); in assay [4], 100% (active). Besides, the inhibition in assay [2] is 16%; in assay [3], -5%. The result in assay [5], in assay [6], in assay [7] and in assay [8] was inactive.

In the case of `CN(N=Cc1ccccc1)C(N)=NCCCC#Cc1cccc(CN2CCCC2)c1`, the growth inhibition in assay [1] is 3%; in assay [4] it was 89% (active). The inhibition is 16% in assay [2] and -2% in assay [3]. Besides, the outcome in assay [5], in assay [6], in assay [7] and in assay [8] was inactive.

As for `COc1ccc2nccc([C@@H](O)CN3CCC(NC(=O)Cc4ccc(Br)c5ccccc45)CC3)c2c1`, the growth inhibition in assay [1] is 40%; in assay [4], 98% (active). Also, the inhibition in assay [2] was 10%; in assay [3], -2%. Moreover, the result in assay [5], in assay [6], in assay [7] and in assay [8] was inactive.

Turning to `Cc1[nH]c(C)c(-c2ccc(CCc3ccc(F)cc3F)cc2)c(=O)c1Cl`, the values for the growth inhibition in assay [1] and in assay [4] were 97% (active) and 98% (active), respectively. The inhibition in assay [2] was 5%; in assay [3], -4%. Also, the outcome in assay [5], in assay [6], in assay [7] and in assay [8] was inactive.

As for `CC(CO)(CO)NCc1cc2c3ccccc3c(CNC(C)(CO)CO)cc2c2ccccc12`, the growth inhibition was 98% (active) in assay [1] and 96% (active) in assay [4]. In addition, the inhibition in assay [2] was 40%; in assay [3], 3%. Further, the outcome in assay [5], in assay [6], in assay [7] and in assay [8] was inactive.

Turning to `CN1CCN(c2ccc(CNc3ccc4ncc(-c5cccc(OC(F)(F)F)c5)n4n3)cc2)CC1`, the growth inhibition in assay [1] is 78% (active); in assay [4] it was 89% (active). In addition, the inhibition in assay [2] was 25%; in assay [3], 3%. The outcome in assay [5], in assay [6], in assay [7] and in assay [8] was inactive.

As for `CCCCn1c(SC(C)C)nc2c(c1=O)C1(CCCCC1)Cc1ccccc1-2`, the values for the growth inhibition in assay [1] and in assay [4] were 60% (active) and 99% (active), respectively. Further, the inhibition is 1% in assay [2] and -2% in assay [3]. Moreover, the outcome in assay [5], in assay [6], in assay [7] and in assay [8] was inactive.

`Cc1cc(N2CCCC2)nc(Nc2ccc(NC(=O)c3ccco3)cc2)n1`: the values for the growth inhibition in assay [1] and in assay [4] were 43% and 100% (active), respectively. Moreover, the inhibition is 23% in assay [2] and -3% in assay [3]. Further, the result in assay [5], in assay [6], in assay [7] and in assay [8] was inactive.

In the case of `O=C(NCc1ccc(Cl)cc1)c1ccc(C(=O)NCC2CCCN2CC2CCCCC2)cc1` (centres undefined), the growth inhibition in assay [1] was 10%; in assay [4] it was 97% (active). Further, the inhibition in assay [2] was 21%; in assay [3], -11%. For the same molecule, the outcome in assay [5], in assay [6], in assay [7] and in assay [8] was inactive.

Consider `Cc1cccc2[nH]c(-c3ccc(-c4ccc(CNCc5ccc(CN)cc5)cc4)cc3)nc12`, for which the growth inhibition in assay [1] was 46%; in assay [4] it was 100% (active). The inhibition in assay [2] is 14%; in assay [3], -4%. Further, the outcome in assay [5], in assay [6], in assay [7] and in assay [8] was inactive.

Consider `CN(C)CCNC(=O)c1cccc(-c2cnc3ccc(NCc4ccc(Cl)c(Cl)c4)nn23)c1`, for which the figures for the growth inhibition in assay [1] and in assay [4] were 53% (active) and 100% (active), respectively. Besides, the inhibition was 31% in assay [2] and -2% in assay [3]. Besides, the result in assay [5], in assay [6], in assay [7] and in assay [8] was inactive.

Turning to `O=C(Nc1ccc(-c2nc3ccccc3[nH]2)cc1)C1CCN(Cc2ccc(F)cc2)CC1`, the growth inhibition in assay [1] was 91% (active); in assay [4], 102% (active). For the same molecule, the inhibition in assay [2] was 13%; in assay [3], 1%. Further, the result in assay [5], in assay [6], in assay [7] and in assay [8] was inactive.

As to `CCCCCCCCn1ccc(=N)cc1`, the growth inhibition is 84% (active) in assay [1] and 91% (active) in assay [4]. Moreover, the inhibition is 49% in assay [2] and -5% in assay [3]. For the same molecule, the outcome in assay [5], in assay [6], in assay [7] and in assay [8] was inactive.

Turning to `Cc1cc(OCCCN2CCC(NS(=O)(=O)c3cccc(Br)c3)CC2)c2ccccc2n1`, the growth inhibition in assay [1] is 28%; in assay [4] it was 95% (active). Also, the inhibition in assay [2] is 28%; in assay [3], -2%. In addition, the result in assay [5], in assay [6], in assay [7] and in assay [8] was inactive.

For the molecule `CC(C)Oc1ccc(CCCON2C(N)=NC(N)=NC2(C)C)cc1`, the growth inhibition in assay [1] was 94% (active); in assay [4], 96% (active). The inhibition is 66% (active) in assay [2] and 0% in assay [3]. The outcome in assay [5], in assay [6], in assay [7] and in assay [8] was inactive.

For the molecule `Cc1ccccc1-c1cc(=O)c2cc(NC(=O)c3cccs3)ccc2o1`, the growth inhibition in assay [1] is 95% (active); in assay [4], 96% (active). Also, the results for the inhibition in assay [2] and in assay [3] were 22% and -4%, respectively. The outcome in assay [5], in assay [6], in assay [7] and in assay [8] was inactive.

For the molecule `O=C(/C=C/c1ccc(Cl)c(Cl)c1)NCCCCCCN1CCN(C(=O)Nc2cc(F)cc(F)c2)CC1`, the growth inhibition was -1% in assay [1] and 86% (active) in assay [4]. Also, the inhibition in assay [2] is 23%; in assay [3], -1%. Also, the outcome in assay [5], in assay [6], in assay [7] and in assay [8] was inactive.

For `Cc1cccc2[nH]c(-c3ccc(-c4cccc(CNCCc5ccncc5)c4)cc3)nc12`, the growth inhibition is 95% (active) in assay [1] and 101% (active) in assay [4]. Also, the inhibition in assay [2] is 28%; in assay [3], 2%. In addition, the outcome in assay [5], in assay [6], in assay [7] and in assay [8] was inactive.

As to `COc1ccc(Cc2nc3c(n2C(C)=O)SC(c2ccc(Cl)c(Cl)c2)=NN3C(C)=O)cc1`, the results for the growth inhibition in assay [1] and in assay [4] were 22% and 94% (active), respectively. For the same molecule, the inhibition in assay [2] was -2%; in assay [3], -6%. Further, the result in assay [5], in assay [6], in assay [7] and in assay [8] was inactive.

For the molecule `CC(C)(C)OC(=O)C1CCCN(Cc2ccc(-c3cccc(-c4nc5ccccc5[nH]4)c3)cc2)C1` (centres undefined), the growth inhibition in assay [1] was 27%; in assay [4], 93% (active). Moreover, the inhibition in assay [2] was 37%; in assay [3], 4%. Further, the outcome in assay [5], in assay [6], in assay [7] and in assay [8] was inactive.

Consider `Cc1ccc(NC(=O)c2cnc(N3CCN(c4ccncc4)CC3)c(Cl)c2)cc1`, for which the growth inhibition was 24% in assay [1] and 94% (active) in assay [4]. Moreover, the inhibition in assay [2] was 25%; in assay [3] it was 4%. Besides, the outcome in assay [5], in assay [6], in assay [7] and in assay [8] was inactive.

As for `CN1CCC(NCc2cccc(-c3ccc(S(=O)(=O)NCCc4ccccn4)c(F)c3)c2)CC1`, the results for the growth inhibition in assay [1] and in assay [4] were 26% and 98% (active), respectively. Also, the values for the inhibition in assay [2] and in assay [3] were 11% and 7%, respectively. Also, the outcome in assay [5], in assay [6], in assay [7] and in assay [8] was inactive.

Consider `O=C(/C=C/c1ccc(Cl)c(Cl)c1)NCCCCCN1CCC(NC(=O)c2ccc3ccccc3c2)CC1`, for which the values for the growth inhibition in assay [1] and in assay [4] were 20% and 87% (active), respectively. Also, the inhibition was 8% in assay [2] and -2% in assay [3]. The outcome in assay [5], in assay [6], in assay [7] and in assay [8] was inactive.
